What is called AC50 is the midpoint of the concentration-response curve, whichever way the signal moves.

Records with an inconclusive call do not appear. Calls of active or inactive are those of the source. The calls were made as follows: active = hit-call score of the fitted dose curve at least 0.9, where 1 is the maximum; inconclusive = response in the unintended direction; inactive = score below 0.9.

The source of these data is PubChem BioAssay (EPA / NIEHS).

Test [1] addresses human Peroxisome Proliferator-activated Receptor alpha (PPARa), PPARA (gene 5465) (UniProt Q07869). Kind of test: ATG_PPARa_TRANS: Attagene TRANS-FACTORIAL HepG2 Assay for human Peroxisome Proliferator-activated Receptor alpha (PPARa) (AID 2283001).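 As to AC50: potency for gain of reporter signal over DMSO so agonist or activator.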 In short, it runs like this: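 Gain-of-signal endpoint: reporter mRNA induction relative to DMSO, detected by fluorescent RT-PCR and capillary electrophoresis. HepG2 cells transiently carried GAL4-UAS-driven reporter units plus NR-Gal4 fusion; exposure lasted 24 h.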

Test [2] has as its target human Peroxisome Proliferator-activated Receptor delta (PPARd), PPARD (gene 5467) (UniProt Q03181). As to the kind of experiment: ATG_PPARd_TRANS: Attagene TRANS-FACTORIAL HepG2 Assay for human Peroxisome Proliferator-activated Receptor delta (PPARd) (AID 2283002). In short, it runs like this: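 HepG2 cells transiently transfected with multiplexed GAL4-UAS reporter units and exogenous chimeric NR-Gal4 proteins; 24 h compound exposure. Reporter mRNA measured by RT-PCR, 6-FAM labelling, HpaI digestion and capillary electrophoresis; gain of signal versus DMSO.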

The target of test [3] is Peroxisome proliferator-activated receptor gamma (Homo sapiens) (UniProt P37231). Kind of test: ATG_PPARg_TRANS: Attagene TRANS-FACTORIAL HepG2 Assay for human Peroxisome Proliferator-activated Receptor-gamma (PPARg) (AID 2283007). The gist of the method: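 HepG2 cells are transiently transfected with GAL4-UAS reporter units driven by chimeric NR-Gal4 fusions and dosed for 24 h. Reporter mRNA is quantified by RT-PCR, 6-FAM labelling, HpaI digestion and capillary electrophoresis. Induction is scored against DMSO.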

The target of test [4] is Nuclear receptor subfamily 1 group I member 2 (Homo sapiens) (UniProt O75469). As to the kind of experiment: ATG_PXR_TRANS: Attagene TRANS-FACTORIAL HepG2 Assay for human Pregnane X Receptor (PXR) (AID 2283008). In short, it runs like this:
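Fluorescence intensity of FAM-labelled, HpaI-digested reporter amplicons, separated by capillary electrophoresis, quantifies induction. HepG2 cells with PXR-Gal4 trans-reporter system were exposed 24 h; DMSO defines baseline.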

For test [5], the target named is human RAR-related Orphan Receptor beta (RORb), RORB (gene 6096) (UniProt Q92753). As to the kind of experiment: ATG_RORb_TRANS: Attagene TRANS-FACTORIAL HepG2 Assay for human RAR-related Orphan Receptor beta (RORb) (AID 2283010). In short, it runs like this: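 Readout is reporter-gene mRNA induction, detected as fluorescence after RT-PCR and capillary electrophoresis, fitted for gain of signal against DMSO controls. Transiently transfected HepG2 liver cells carrying GAL4-UAS reporter constructs were treated for 24 hours.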

Test [6] has as its target Retinoic acid receptor RXR-alpha (Homo sapiens) (UniProt P19793). As to the kind of experiment: ATG_RXRa_TRANS: Attagene TRANS-FACTORIAL HepG2 Assay for human Retinoid X Receptor alpha (RXRa) (AID 2283012). The gist of the method:
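Transient transfection of human HepG2 with multiple GAL4-UAS reporter constructs; 24 h compound exposure; total RNA isolated, reverse-transcribed, PCR-amplified, 6-FAM labelled, HpaI-cut, resolved by capillary electrophoresis. Positive-direction fit versus DMSO.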

Test [7] deals with human Retinoid X Receptor beta (RXRb), RXRB (gene 6257) (UniProt P28702). Kind of test: ATG_RXRb_TRANS: Attagene TRANS-FACTORIAL HepG2 Assay for human Retinoid X Receptor beta (RXRb) (AID 2283013). The gist of the method:
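Transfect HepG2 with GAL4-UAS multi-reporter constructs (chimeric NR-Gal4, TRANS format); dose compound 24 h; isolate RNA, RT-PCR, FAM primer extension, HpaI digest; quantify by capillary electrophoresis; positive direction vs DMSO.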

In test [8] the target is human Thyroid Receptor alpha (THRa1), THRA (gene 7067) (UniProt P10827). As to the kind of experiment: ATG_THRa1_TRANS: Attagene TRANS-FACTORIAL HepG2 Assay for human Thyroid Receptor alpha (THRa1) (AID 2283014). In short, it runs like this:
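HepG2 cells transiently transfected with chimeric NR-Gal4 and GAL4-UAS reporter units, dosed 24 h. Reporter mRNA quantified by RT-PCR, fluorescent labeling, HpaI digestion and capillary electrophoresis; gain-of-signal fit versus DMSO.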

For test [9], the target named is human RAR-related Orphan Receptor gamma (RORg), RORC (gene 6097) (UniProt P51449). Kind of test: ATG_RORg_TRANS: Attagene TRANS-FACTORIAL HepG2 Assay for human RAR-related Orphan Receptor gamma (RORg) (AID 2283011). The gist of the method: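 HepG2 cells transiently transfected with GAL4-UAS reporter units and chimeric RORg-Gal4 construct; after 24 h chemical exposure, reporter mRNA measured by RT-PCR with fluorescent capillary electrophoresis, gain of signal fitted against DMSO.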

Test [10] has as its target Retinoic acid receptor alpha (Homo sapiens) (UniProt P10276). Kind of test: ATG_RARa_TRANS: Attagene TRANS-FACTORIAL HepG2 Assay for human Retinoic Acid Receptor alpha (RARa) (AID 2283005). In short, it runs like this:
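HepG2 cells transiently transfected with multiple reporter units expressing chimeric RARα-GAL4 fusion, with GAL4-UAS-driven reporters. After 24 h compound exposure, reporter mRNA induction quantified by RT-PCR and capillary electrophoresis with fluorescent labeling; gain-of-signal fitted relative to DMSO control.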

Test [11] has as its target human Retinoic Acid Receptor gamma (RARg), RARG (gene 5916) (UniProt P13631). As to the kind of experiment: ATG_RARg_TRANS: Attagene TRANS-FACTORIAL HepG2 Assay for human Retinoic Acid Receptor gamma (RARg) (AID 2283009). The gist of the method:
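Transient transfection of HepG2 with multi-reporter constructs, then 24 h chemical treatment. Total RNA isolated, reverse-transcribed, PCR-amplified, fluorescently labelled and resolved by capillary electrophoresis; activity scored as mRNA induction versus DMSO.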

Sequence of human Retinoic Acid Receptor gamma (RARg), RARG (gene 5916) (P13631 whole entry, looked up): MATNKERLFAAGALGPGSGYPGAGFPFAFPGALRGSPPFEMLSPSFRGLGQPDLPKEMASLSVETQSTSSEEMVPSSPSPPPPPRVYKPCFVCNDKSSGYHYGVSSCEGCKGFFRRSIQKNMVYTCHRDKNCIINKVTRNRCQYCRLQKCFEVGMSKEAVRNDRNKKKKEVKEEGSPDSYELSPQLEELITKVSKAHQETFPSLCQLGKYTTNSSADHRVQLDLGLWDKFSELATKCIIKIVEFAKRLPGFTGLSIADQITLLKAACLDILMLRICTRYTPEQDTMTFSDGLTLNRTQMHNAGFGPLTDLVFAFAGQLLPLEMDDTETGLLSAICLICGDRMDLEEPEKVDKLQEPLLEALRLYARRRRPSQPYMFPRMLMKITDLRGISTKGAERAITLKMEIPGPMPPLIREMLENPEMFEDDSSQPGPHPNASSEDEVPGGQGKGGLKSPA
Sequence of human Retinoid X Receptor beta (RXRb), RXRB (gene 6257) (P28702 whole entry, looked up, the tested form may be a part): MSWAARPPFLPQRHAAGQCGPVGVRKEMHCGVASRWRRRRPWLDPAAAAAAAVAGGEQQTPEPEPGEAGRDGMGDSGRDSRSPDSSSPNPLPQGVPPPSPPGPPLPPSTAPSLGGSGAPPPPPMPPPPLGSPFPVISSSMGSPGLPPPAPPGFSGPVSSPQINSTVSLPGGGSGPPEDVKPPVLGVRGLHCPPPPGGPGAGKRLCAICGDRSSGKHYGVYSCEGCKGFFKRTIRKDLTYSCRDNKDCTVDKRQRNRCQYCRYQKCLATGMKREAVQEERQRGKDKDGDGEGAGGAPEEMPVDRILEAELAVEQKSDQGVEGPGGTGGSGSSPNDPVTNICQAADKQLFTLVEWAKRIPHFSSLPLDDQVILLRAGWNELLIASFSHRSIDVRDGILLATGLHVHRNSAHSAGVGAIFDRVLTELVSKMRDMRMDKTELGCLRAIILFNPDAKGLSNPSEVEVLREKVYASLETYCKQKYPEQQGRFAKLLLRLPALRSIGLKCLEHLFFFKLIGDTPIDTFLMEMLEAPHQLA
Sequence of human Peroxisome Proliferator-activated Receptor delta (PPARd), PPARD (gene 5467) (Q03181 whole entry, looked up, the tested form may be a part): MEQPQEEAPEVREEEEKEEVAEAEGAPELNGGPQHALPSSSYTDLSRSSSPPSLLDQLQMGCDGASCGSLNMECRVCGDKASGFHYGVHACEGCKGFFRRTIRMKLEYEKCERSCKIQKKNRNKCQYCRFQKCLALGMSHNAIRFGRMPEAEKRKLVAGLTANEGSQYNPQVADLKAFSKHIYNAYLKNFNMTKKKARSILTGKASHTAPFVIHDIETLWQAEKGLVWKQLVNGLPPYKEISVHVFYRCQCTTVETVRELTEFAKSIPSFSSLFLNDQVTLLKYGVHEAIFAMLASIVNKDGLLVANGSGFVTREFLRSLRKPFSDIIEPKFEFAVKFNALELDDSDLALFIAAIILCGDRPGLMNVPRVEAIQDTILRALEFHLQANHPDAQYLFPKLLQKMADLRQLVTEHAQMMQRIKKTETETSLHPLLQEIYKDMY
Sequence of human Thyroid Receptor alpha (THRa1), THRA (gene 7067) (P10827 whole entry, looked up, the tested form may be a part): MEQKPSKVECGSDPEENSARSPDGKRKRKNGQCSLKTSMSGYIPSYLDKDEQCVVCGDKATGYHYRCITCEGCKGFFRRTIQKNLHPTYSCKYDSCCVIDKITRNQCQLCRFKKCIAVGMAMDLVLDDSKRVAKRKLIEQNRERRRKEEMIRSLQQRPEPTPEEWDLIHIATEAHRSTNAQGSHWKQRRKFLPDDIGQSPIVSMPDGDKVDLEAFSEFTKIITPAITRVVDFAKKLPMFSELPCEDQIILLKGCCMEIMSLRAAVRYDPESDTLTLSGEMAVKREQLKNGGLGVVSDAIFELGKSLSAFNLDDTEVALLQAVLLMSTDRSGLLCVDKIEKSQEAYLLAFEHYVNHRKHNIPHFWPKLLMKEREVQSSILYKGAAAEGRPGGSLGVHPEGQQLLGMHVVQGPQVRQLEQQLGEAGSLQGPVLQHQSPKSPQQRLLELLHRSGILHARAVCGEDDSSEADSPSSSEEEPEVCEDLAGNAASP
Sequence of human Peroxisome Proliferator-activated Receptor alpha (PPARa), PPARA (gene 5465) (Q07869 whole entry, looked up, the tested form may be a part): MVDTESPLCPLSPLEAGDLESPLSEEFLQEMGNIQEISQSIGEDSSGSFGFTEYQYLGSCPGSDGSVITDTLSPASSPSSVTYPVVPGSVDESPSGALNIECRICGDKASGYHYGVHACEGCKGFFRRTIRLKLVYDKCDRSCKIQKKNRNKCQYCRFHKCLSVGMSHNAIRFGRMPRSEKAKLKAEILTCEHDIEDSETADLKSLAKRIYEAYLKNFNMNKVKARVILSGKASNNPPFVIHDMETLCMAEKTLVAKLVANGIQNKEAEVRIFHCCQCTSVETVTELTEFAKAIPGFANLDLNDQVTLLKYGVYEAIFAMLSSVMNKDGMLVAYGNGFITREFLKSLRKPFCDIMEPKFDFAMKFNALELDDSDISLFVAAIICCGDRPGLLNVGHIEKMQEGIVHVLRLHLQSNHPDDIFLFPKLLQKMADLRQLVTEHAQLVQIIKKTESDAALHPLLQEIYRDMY
Sequence of human RAR-related Orphan Receptor beta (RORb), RORB (gene 6096) (Q92753 whole entry, looked up, the tested form may be a part): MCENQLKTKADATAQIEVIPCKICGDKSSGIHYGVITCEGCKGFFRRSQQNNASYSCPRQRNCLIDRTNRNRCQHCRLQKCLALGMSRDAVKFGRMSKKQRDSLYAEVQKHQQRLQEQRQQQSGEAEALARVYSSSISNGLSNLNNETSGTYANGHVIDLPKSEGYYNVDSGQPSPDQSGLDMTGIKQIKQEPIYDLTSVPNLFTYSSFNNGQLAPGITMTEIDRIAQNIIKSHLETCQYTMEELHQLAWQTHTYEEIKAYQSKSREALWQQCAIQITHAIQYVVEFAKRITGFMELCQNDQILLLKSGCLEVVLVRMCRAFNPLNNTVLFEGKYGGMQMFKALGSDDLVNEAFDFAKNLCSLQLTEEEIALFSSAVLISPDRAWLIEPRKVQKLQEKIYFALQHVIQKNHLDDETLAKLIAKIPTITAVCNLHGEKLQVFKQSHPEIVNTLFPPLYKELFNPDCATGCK
Sequence of Nuclear receptor subfamily 1 group I member 2 (Homo sapiens) (O75469 whole entry, looked up, the tested form may be a part): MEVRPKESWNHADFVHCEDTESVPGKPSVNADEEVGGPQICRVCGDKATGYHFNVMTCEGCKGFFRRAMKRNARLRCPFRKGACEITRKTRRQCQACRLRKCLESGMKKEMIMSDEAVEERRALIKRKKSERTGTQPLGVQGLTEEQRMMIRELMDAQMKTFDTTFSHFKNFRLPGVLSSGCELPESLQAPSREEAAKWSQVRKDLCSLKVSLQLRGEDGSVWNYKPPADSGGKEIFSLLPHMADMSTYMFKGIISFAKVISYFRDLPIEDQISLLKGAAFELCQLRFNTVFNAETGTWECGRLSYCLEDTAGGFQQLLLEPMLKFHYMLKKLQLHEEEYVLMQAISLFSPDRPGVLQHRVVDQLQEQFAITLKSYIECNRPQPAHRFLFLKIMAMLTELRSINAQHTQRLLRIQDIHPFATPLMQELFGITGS
Sequence of human RAR-related Orphan Receptor gamma (RORg), RORC (gene 6097) (P51449 whole entry, looked up, the tested form may be a part): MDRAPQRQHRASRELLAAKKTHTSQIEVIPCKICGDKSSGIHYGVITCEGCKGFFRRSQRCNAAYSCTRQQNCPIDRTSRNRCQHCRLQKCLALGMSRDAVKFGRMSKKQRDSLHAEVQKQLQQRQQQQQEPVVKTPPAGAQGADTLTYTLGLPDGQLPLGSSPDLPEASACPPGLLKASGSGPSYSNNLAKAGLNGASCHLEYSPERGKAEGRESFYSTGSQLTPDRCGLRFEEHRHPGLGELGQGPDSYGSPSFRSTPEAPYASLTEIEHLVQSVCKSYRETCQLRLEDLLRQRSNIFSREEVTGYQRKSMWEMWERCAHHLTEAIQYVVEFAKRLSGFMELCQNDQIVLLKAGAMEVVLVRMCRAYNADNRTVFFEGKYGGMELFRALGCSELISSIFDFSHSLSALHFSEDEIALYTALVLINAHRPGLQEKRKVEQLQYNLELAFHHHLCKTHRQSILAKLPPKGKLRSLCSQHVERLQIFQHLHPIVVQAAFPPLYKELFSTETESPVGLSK
Sequence of Peroxisome proliferator-activated receptor gamma (Homo sapiens) (P37231 whole entry, looked up, the tested form may be a part): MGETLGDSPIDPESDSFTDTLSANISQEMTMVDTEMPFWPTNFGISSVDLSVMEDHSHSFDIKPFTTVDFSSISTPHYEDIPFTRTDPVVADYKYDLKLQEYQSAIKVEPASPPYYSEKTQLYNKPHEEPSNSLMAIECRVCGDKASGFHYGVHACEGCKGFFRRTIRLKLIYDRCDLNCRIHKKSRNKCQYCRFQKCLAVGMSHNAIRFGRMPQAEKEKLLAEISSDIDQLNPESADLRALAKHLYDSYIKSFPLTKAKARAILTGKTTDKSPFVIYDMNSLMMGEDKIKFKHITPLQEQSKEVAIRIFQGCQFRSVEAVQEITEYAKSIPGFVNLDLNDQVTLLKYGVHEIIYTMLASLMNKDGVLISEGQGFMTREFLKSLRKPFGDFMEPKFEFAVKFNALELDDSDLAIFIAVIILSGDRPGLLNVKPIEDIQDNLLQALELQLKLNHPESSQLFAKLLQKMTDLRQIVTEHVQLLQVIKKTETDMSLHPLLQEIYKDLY
Sequence of Retinoic acid receptor alpha (Homo sapiens) (P10276 whole entry, looked up, the tested form may be a part): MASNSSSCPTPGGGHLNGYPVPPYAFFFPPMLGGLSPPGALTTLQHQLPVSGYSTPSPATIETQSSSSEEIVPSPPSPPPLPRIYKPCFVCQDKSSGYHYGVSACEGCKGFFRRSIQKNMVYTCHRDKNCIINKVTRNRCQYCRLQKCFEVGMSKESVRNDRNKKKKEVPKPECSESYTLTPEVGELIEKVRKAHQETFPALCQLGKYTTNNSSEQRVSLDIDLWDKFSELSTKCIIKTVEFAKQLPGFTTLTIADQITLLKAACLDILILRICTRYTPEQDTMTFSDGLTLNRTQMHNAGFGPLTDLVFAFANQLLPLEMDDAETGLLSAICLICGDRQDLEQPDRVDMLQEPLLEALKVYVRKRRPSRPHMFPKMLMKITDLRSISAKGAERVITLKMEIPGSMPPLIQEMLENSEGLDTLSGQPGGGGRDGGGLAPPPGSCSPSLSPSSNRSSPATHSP

Take `CC(C)(C)C1CCC(O)CC1` (configuration not stated): the call in test [1], in test [2], in [3], in test [4], in [5] and in [6] was inactive. Further, the compound was classed as inactive in test [7] and in test [8].
On to `COC(=O)C(C)Oc1ccc(Oc2ncc(C(F)(F)F)cc2Cl)cc1` (configuration not stated), for which the outcome in test [1], in test [2], in test [5], in test [6], in [7] and in test [8] was inactive. In addition, the AC50 was 48.9 µM (active) in test [3] and 40.6 µM (active) in test [4].
`C=CCOC(=O)/C=C\C(=O)OCC=C`: the AC50 was 27.5 µM (active) in test [1] and 1.96 µM (active) in test [3]. For the same compound, the compound was called inactive in [2], in test [4], in test [6], in test [7] and in test [8].
`N=C1N=C(N)c2ccccc21`: the AC50 was 173 µM (active) in test [1] and 47.5 µM (active) in test [4]. For the same compound, the call in test [3], in [5], in test [9], in test [6], in test [7] and in test [8] was inactive.
Regarding `CCCCCCCCOC(=O)c1ccc(O)cc1`, the call in test [1], in [10], in test [4], in test [11] and in test [5] was inactive. Further, the AC50 in test [7] was 11.1 µM (active).
Regarding `CC1=C(C=O)C(C)(C)CCC1`, the compound was called inactive in test [1], in test [3], in test [5], in test [9] and in [8]. Moreover, the AC50 in test [4] is 2.61 µM (active).
As to `CCC(C)C1CCCCC1=O` (configuration not stated), the outcome in [1], in [10], in [3], in test [4], in [11] and in [5] was inactive. Moreover, the call in [9], in [6], in test [7] and in test [8] was inactive.
With `CC(=O)c1ccc2ccccc2c1`, the compound was called inactive in test [1], in test [3], in test [4], in [5], in test [9] and in [6]. For the same compound, the result in test [7] and in [8] was inactive.
Regarding `CCO[Si](CCC#N)(OCC)OCC`, the call in [1], in test [3], in test [4], in test [9] and in test [8] was inactive.
With `O=C(O)c1cc2ccccc2cc1O`, the compound was called inactive in [1], in test [4], in test [5], in [9], in test [6] and in test [7]. For the same compound, the call in test [8] was inactive. In test [3], the AC50 is 36.1 µM (active).
With `CCCCCCCCCO`, the compound was classed as inactive in test [1], in [3], in test [4], in [6] and in [7].
In the case of `COc1cc(OC)c2ccc(=O)oc2c1`, the compound was called inactive in test [1], in test [3], in [4], in [5], in test [6] and in [7]. Moreover, the call in test [8] was inactive.
Take `CCOc1ccc(NC(C)=O)cc1`: the result in [1], in test [3], in test [4], in test [5], in [9] and in test [6] was inactive. Further, in [8], the call was inactive.
With `C=CC(O)CCCCC` (configuration not stated), the compound was classed as inactive in [1], in test [3], in test [4] and in test [8].
Consider `O=C(C=Cc1ccccc1)OCCCc1ccccc1`, for which the compound was classed as inactive in test [1], in test [10], in [11], in [5] and in [6]. For the same compound, the AC50 in [4] is 22.5 µM (active); in test [7], 66.6 µM (active).
`N#CCCNCCC#N`: the call in test [1], in test [3], in test [4], in test [5], in [9] and in [6] was inactive. Also, in [7], the compound was classed as inactive.
With `CCCOC(=O)CC`, the result in test [1], in [3], in [5], in test [6], in [7] and in test [8] was inactive.
